PubChem BioAssay (NCATS)
Several values for one entry are separate records, joined by “and”; a condition that tells them apart may be missing. Identical values can stand only once. Inconclusive results are not listed. More than one record can exist for a structure, and the calls need not agree. Activity calls are given as the source filed them. Calls follow the shape of the dose curve; as a rule, active = well fitted activation curve with a large enough effect; inconclusive = small, poorly fitted or top-dose-only effect; inactive = no such curve, though single readings can be large or run the other way. Peptide text beside a SMILES is read from it. * marks the point of attachment. AFC = O=c1cc(C(F)(F)F)c2ccc(N*)cc2o1

Each compound was assayed against Cellular tumor antigen p53 (Homo sapiens) (UniProt P04637) (assay: Primary qHTS for small molecule compounds that upregulate eGFP-tagged delta133p53alpha (in N-terminal) cells. (AID 2060322; also: nearly all actives have a fitted effect of over 75% in size;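 as to activation: cells pre-induced with doxycycline then dosed without doxycycline; series mostly up to about 56 µM; 0% = DMSO vehicle and 100% = reference activator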)). Settings: NCI-H358 eGFP-delta133p53alpha fluorescence, 24 h; activation: stronger effect = higher value.
Sequence of Cellular tumor antigen p53 (Homo sapiens) (P04637 whole entry, looked up): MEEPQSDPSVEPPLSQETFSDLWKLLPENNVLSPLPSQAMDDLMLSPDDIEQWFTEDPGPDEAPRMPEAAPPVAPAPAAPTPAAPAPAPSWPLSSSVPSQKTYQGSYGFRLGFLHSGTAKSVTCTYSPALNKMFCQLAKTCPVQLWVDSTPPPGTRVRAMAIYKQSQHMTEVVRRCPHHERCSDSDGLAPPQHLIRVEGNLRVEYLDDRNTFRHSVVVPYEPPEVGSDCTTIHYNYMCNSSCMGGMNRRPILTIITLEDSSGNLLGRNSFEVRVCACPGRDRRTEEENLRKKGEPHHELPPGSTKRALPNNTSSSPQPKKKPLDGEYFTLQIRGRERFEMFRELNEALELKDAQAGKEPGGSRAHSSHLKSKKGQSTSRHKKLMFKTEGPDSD
Text: Assay Development and Screening Technology
National Center for Advancing Translational Sciences (NCATS),
National Institute of Health (NIH), Rockville, Maryland
Cellular senescence (CS) is one of the hallmarks of aging and age-related diseases. Senescent cells are characterized by an irreversible growth arrest, an increase in senescence-associated beta-galactosidase (SA-beta-gal) activity and p16INK4a expression, an activation of the DNA damage response pathways, and the emergence of a senescence-associated secretory phenotype (SASP).
Delta133p53alpha, a human/primate-specific p53 protein isoform, delays or inhibits the induction of CS and SASP in various types of human cells, including progeria-derived fibroblasts, primary normal astrocytes, and CD8+ T lymphocytes. Induction of delta133p53alpha with small molecule compounds may provide therapeutic opportunities for inhibition of senescence/SASP-associated pathologies in progeria syndromes, astrocyte-mediated neuroprotection in neurodegenerative diseases, and possibly prevention and treatment of a wider range of senescence- and aging-associated diseases.
Here we report the development and validation of a cell-based quantitative high throughput screening (qHTS) assay in 1,536-well format. This qHTS assay uses the NCI-H358 cell line with doxycycline-inducible expression of enhanced green fluorescent protein (eGFP)-tagged delta133p53alpha, which allows efficient and highly quantitative measurement of the protein levels.
PROTOCOL TABLE (as described by Inglese J, Shamu CE and Guy RK. 2007)
SEQUENCE No. (e.g., 1, 2, 3, etc.); […] (e.g., Cells, Incubation, Reagent, etc.); VALUE; DESCRIPTION.
1; Cells; 4uL; 800 doxycycline treated cells / well in doxycycline-free media, 1536-well black, clear-bottom low base Aurora microplates.
2; Compounds; 23 nL; Kalypsis pin tool (Wako) equipped with 1536-well pin heads, 5-azacytidine positive control.
3; Incubation; 24 hr; 37C, 5% CO2; 95% relative humidity.
4; Aspiration; 1x; BioTek EL406 washer dispenser (Agilent).
5; Fixing; 3.5% paraformaldehyde, BioTek EL406 washer dispenser (Agilent).
6; Washing; 1x PBS; BioTek EL406 washer dispenser (Agilent).
7; Nuclei staining; 1:1000 dilution of Hoechst 33342 (Thermofisher), BioTek EL406 washer dispenser (Agilent).
8; Incubation; 20 min; in the dark at room temperature.
9; Washing; 2x, 1x PBS (ThermoFisher), BioTek EL406 washer dispenser (Agilent).
10; Reagent; 10 uL; 1x PBS per well, sealed with clear adhesive tape.
NOTES (numbers refer to sequence numbers above).
1. NCI-H358 cells expressing eGFP-tagged delta133p53alpha were grown in T75 culture flasks and treated with doxycycline for 24h, at 10 ng/ml for eGFP-D133p53a cells (N-terminal cell) and 100 ng/ml for D133p53a-eGFP cells (C-terminal cells). Cells were trypsinized, counted using a Counted 3 Automated Cell Counter (Thermo Fisher), and diluted to a concentration of 200,000 cells/ml. A Multidrop Combi Reagent Dispenser (ThermoFisher) was used to dispense 800 cells/well in […] of doxycycline-free media, into 1536-well black/clear bottom low base plates (AuroraMicroplates).
2. After plating cells, 23 nl of compound library, DMSO vehicle control or positive control (5-azacytidine) were transferred by Pin Tool (Wako). The plate map layout was the same for each plate: (column 1) non-doxycycline treated cells + DMSO vehicle control; (column 2) doxycycline treated cells + DMSO vehicle control baseline; (column 3) doxycycline treated cells + positive control 57.5 uM final concentration 5-azacytidine; (column 4) doxycycline treated cells + serial dilution of 5-azacytidine, 16-point 1:2 titration spanning 1.8 nM to […] final concentration; (columns 5-48) doxycycline treated cells + titration of library compounds.
3. Cells were incubated at 37 °C, 5 % CO2, 95% RH with breathable metal lid for 24h.
4-10. […] After two washes, 10 ul of 1X PBS (Thermo Fisher) was dispensed to each well. Clear adhesive plate seals (VWR) were applied and plates stored at 4 °C.
11. […]
Potency is read from the fitted curve at half-maximal effect.

| Compound | activation | Potency |
| --- | --- | --- |
| CC(C)(C)C(=O)C(Oc1ccc(Cl)cc1)n1ccnc1 (stereo not given) | -37.9% (inactive) and -2.39% (inactive) |  |
| O=C(c1ccc(F)cc1)N1CCC[C@H](c2nc(-c3ccc(F)cc3)no2)C1 | 6.17% (inactive) |  |
| CC(=O)N[C@@H](Cc1c[nH]c2ccccc12)C(=O)N[C@@H](CCC(=O)O)C(=O)N[C@@H](Cc1cnc[nH]1)C(=O)N[C@@H](CC(=O)O)C(=O)Nc1ccc2c(C(F)(F)F)cc(=O)oc2c1 (Ac-WEHD-{AFC}) | -4.33% (inactive) |  |
| C=C1C(O)C[C@@H]2C(C(=O)O)=CO[C@@H](O[C@@H]3O[C@H](CO)[C@@H](O)[C@H](O)[C@H]3OC(=O)c3ccc(O)cc3)[C@H]12 (stereo not given in full) | 9.82% (inactive) |  |
| O=C(O)CCc1cccc(O[C@@H]2O[C@H](CO)[C@@H](O)[C@H](O)[C@H]2O)c1O | -6.87% (inactive) |  |
| COCCOC(=O)C1=C(C)NC(C)=C(C(=O)OC(C)C)C1c1cccc([N+](=O)[O-])c1 (stereo not given) | -10.6% (inactive) | 6.92 µM (active) |
| NC(=O)Nc1cc(-c2cccc(F)c2)sc1C(=O)N[C@H]1CCCNC1 |  | 8.49 µM (active) |
| C[C@@H]1C[C@@H]([C@@H](O)C(C)(C)O)O[C@H]2C[C@@]3(C)C(=C12)C[C@H](O)[C@H]1[C@@]2(C)CCC(=O)C(C)(C)C2CC[C@@]13C (stereo not given in full) | -6.87% (inactive) |  |
| CNC(C)C(=O)NC(C(=O)N1CCCC1C(=O)Nc1snnc1-c1ccccc1)C1CCCCC1 (stereo not given) | 11% (inactive) |  |
| CCCCCCCCCCCCCCCCCCN(CCCCCCCCCCCCCCCCCC)CCCN(CCO)CCO | -13.9% (inactive) |  |
| COc1ccc2cc(OCC3(C(=O)O)CN(C(=O)c4ccc(F)cc4)C3)ccc2c1 | 2.86% (inactive) |  |
| Fc1ccc(CNc2ncnc3ccc(F)cc23)cc1 | -0.393% (inactive) and 5.25% (inactive) |  |
| H-DPPDPDRFYGMM-NH2 | -11% (inactive) |  |
| O=C(c1ccc2c(c1)OCCO2)N1CCCCC1 | 8.27% (inactive) |  |
| COc1c(O)cc2c(c1O)[C@@H]1O[C@H](CO)[C@@H](O)[C@H](O)[C@H]1OC2=O | 18% (inactive) and -2.68% (inactive) |  |
| Nc1nc(OCc2cc(Br)cs2)c2[nH]cnc2n1 | -5% (inactive) |  |
| Cc1ncc(CO)c(CO)c1O | -24.3% (inactive) |  |
| CC1CCC2C(C)(C)[C@H](O)CC[C@]2(C)C12Cc1c(O)cc3c(c1O2)CN(C(CCC(=O)O)C(=O)O)C3=O (stereo not given in full) | -2.29% (inactive) |  |
| CCn1nc(C(=O)O)c(=O)c2cc3c(cc21)OCO3 | -7.53% (inactive) and -29.2% (inactive) |  |

| Compound | activation | Potency |
| --- | --- | --- |
| O=c1cc[nH]c(=O)[nH]1 | -12.6% (inactive) |  |
| CC(C)C[C@@H](N)[C@H](O)C(=O)N[C@H](C(=O)N[C@H](C(=O)N[C@@H](CC(=O)O)C(=O)O)C(C)C)C(C)C | -3.94% (inactive) |  |
| COc1cc(/C=C/C(=O)NCCn2c(C(F)(F)F)cc3ccccc32)cc(OC)c1OC | -3.67% (inactive) |  |
| CC(=O)OC[C@@H]1O[C@@H](n2ccc(=O)[nH]c2=O)[C@H](OC(C)=O)[C@H]1OC(C)=O | 5.73% (inactive) |  |
| C=CC(=O)N1CC(N2CCN(C(=O)CNc3cc(C4CC4)c(Cl)cc3O)CC2)C1 | 10% (inactive) |  |
| O=C(O)[C@H](Cc1ccccc1)Oc1ccc(-c2ccccc2)cc1 | -3.34% (inactive) |  |
| C=C1C[C@]23C[C@H]1CC[C@H]2[C@]1(C)CC[C@H](O)[C@@](C)(C(=O)O)[C@H]1[C@@H]3C(=O)O | -6.11% (inactive) |  |
| O=S(=O)(O)c1ccc2cc(N=Nc3cc(S(=O)(=O)O)c4cccnc4c3O)ccc2c1 | -29.8% (inactive) and -2.86% (inactive) |  |
| FC(F)(F)c1cc(-c2ncn(/C=C\c3nnco3)n2)cc(C(F)(F)F)c1 | 7.67% (inactive) |  |
| CC(C)(C)c1onc(OCP(=O)(O)O)c1CC(N)C(=O)O (stereo not given) | 5.95% (inactive) |  |
| CNCCN1CCC(OCc2ccccc2)CC1 | -13.4% (inactive) |  |
| Cc1c[nH]c2ccccc12 | 17.6% (inactive) |  |
| COc1cc(CNC(=O)CCCCC=CC(C)C)ccc1O | -14.9% (inactive) |  |
| COCCOc1nc(-c2ccc(Cl)c(Cl)c2)n(-c2ccc(NC(=O)CCl)cc2)n1 | 36.6% (inactive) | 15.1 µM (active) |
| C[C@H](NC(=O)Cc1cc(F)cc(F)c1)C(=O)N[C@H](C(=O)OC(C)(C)C)c1ccccc1 | 11.5% (inactive) |  |
| CCN(CC)CCOC(=O)C1(c2ccccc2)CCCC1 | 3.35% (inactive) |  |
| Cc1nnc(NS(=O)(=O)c2ccc(N)cc2)s1 | -14.2% (inactive) and -3.76% (inactive) |  |
| Cc1ccc2nc(NC(=O)CSc3nc4c(c(=O)n3C)SC(C)C4)sc2c1 (stereo not given) | 21.2% (inactive) |  |
| CCCCS(=O)(=O)Nc1ncnc(OCCOc2ncc(Br)cn2)c1-c1ccc(Br)cc1 | -20.3% (inactive) |  |
